Assay outcomes: PubChem BioAssay, The Scripps Research Institute Molecular Screening Center
BCLXL inh: inhibitors of human Bcl-xL | GST-Bcl-xL / FITC-Bim BH3 peptide fluorescence polarization | inhibition, % at 10.9 µM | hit rate 0.7% among 320,000;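 active = inhibition above the mean of all tested compounds plus 3 SD, cutoff set per campaign, cut at about 30% in these data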;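 also: inhibitors lower millipolarization by displacing the labeled peptide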
RTF Ca sens inh: cardiac RTF calcium desensitization | P19429+P45379 | inhibition, % at 7.15 µM | AID 493244 | IANBD-labeled cardiac RTF, Ca2+ fluorescence | hit rate 0.12% among 340,000;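 active = inhibition above the mean inhibition of all tested compounds plus 3 SD, cut at about 17% in these data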;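 also: assay run at fixed EC70 calcium of 1.6 mM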
cardiac RTF act: increases calcium sensitivity of human cardiac regulated thin filaments. activation, % at 7.2 µM. IANBD-labeled TnC RTF fluorescence at EC20 calcium; 0% EC20 calcium, 100% full calcium. hit rate 0.24% among 340,000;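 active = activation above the mean over all tested compounds plus 3 SD, cut at about 30% in these data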;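 also: rise in fluorescence read as greater calcium sensitivity of cardiac thin filaments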
GLD-1 TGE inh: GLD-1-TGE RNA interaction inhibition (C. elegans). Q17339. purified GLD-1 + fluorescein TGE RNA, fluorescence polarization. inhibition, % at 5.96 µM. hit rate 0.44% among 320,000. AID 2280;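 active = percent inhibition above a per-plate cutoff, the plate mean of test compounds plus 3 SD, cut at about 30% in these data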
Target sequence (Q17339 whole entry, looked up): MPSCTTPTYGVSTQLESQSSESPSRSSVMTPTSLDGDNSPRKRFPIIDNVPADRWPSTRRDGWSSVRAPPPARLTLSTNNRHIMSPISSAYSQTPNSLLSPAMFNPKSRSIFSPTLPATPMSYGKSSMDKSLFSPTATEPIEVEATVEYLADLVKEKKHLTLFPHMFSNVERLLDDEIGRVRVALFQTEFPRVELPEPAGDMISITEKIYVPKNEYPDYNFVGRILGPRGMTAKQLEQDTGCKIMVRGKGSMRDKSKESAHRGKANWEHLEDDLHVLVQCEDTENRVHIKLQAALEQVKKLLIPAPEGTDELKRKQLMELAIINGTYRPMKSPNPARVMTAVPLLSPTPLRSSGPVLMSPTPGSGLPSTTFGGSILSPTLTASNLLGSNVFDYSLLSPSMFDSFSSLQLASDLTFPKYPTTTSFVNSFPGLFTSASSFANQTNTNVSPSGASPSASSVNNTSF
eLon inh: inhibits E. coli Lon protease; purified E. coli Lon protease, fluorescence polarization; inhibition, % at 7.94 µM; P0A9M0; hit rate 0.42% among 360,000; in the data active = inhibition above about 13%, passing the limit was not always enough
GLD-1 TGE cf: confirmation of C. elegans GLD-1 TGE RNA binding inhibitors; shares compounds with GLD-1 TGE inh; GLD-1/FL-TGE RNA fluorescence polarization, biochemical; inhibition, % at 5.96 µM; hit rate 10% among 550; AID 2459;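 active = average inhibition across triplicates above the hit cutoff set in the primary screen, cut at about 32% in these data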
RTF inh confirm: confirmation of inhibitors of cardiac thin filament calcium sensitivity. shares compounds with RTF Ca sens inh. reconstituted cardiac thin filaments, calcium sensitivity fluorescence. inhibition, % at 7.15 µM. hit rate 8% among 360. AID 504635; in the data active = inhibition above about 18%
eLon confirm: E. coli Lon inhibition confirmation | purified E. coli Lon, fluorescence polarization | inhibition, % at 7.94 µM | shares compounds with eLon inh | hit rate 31% among 1,400; in the data active = inhibition above about 16%
A number is an active result; – = inactive; · = not tested or not shown; + = active, no number; ! = a repeat was not active. A selection: hits, their analogues and other compounds. The true share with any hit is near 1.2%.

SMILES | BCLXL inh | RTF Ca sens inh | cardiac RTF act | GLD-1 TGE inh | eLon inh | eLon confirm | others
CC(C)COC(=O)c1ccccc1C(=O)OCC(C)C | – | – | – | – | – | ·
CCOC(=O)c1ccc(N2C(=O)CC(N3CC=C(c4ccc(F)cc4)CC3)C2=O)cc1 (centres undefined) | – | – | – | – | – | ·
CC(NC1=NCCS1)c1ccccc1 (centres undefined) | – | – | – | – | – | ·
CCCn1c(C(=O)c2ccc(OC)cc2)nc2ccccc21 | – | – | – | – | – | ·
O=Cc1cn(CCCOc2ccccc2)c2ccccc12 | – | – | – | – | – | ·
CC1=NCCc2c1[nH]c1cc(O)ccc21 | + | – | 334 | + | + | +
CC(C)(C)n1nnnc1C(c1cc2ccccc2o1)N1CCC2(CC1)C(=O)NCN2c1ccccc1 (centres undefined) | · | · | · | · | – | ·
C[CH2][Hg][S]c1ccccc1C(=O)O | – | + | – | – | – | · | RTF inh confirm=–
COc1cc(CNCCc2ccc3c(c2)OCO3)ccc1O | – | – | – | – | – | ·
COC(=O)[C@@]1(C#N)[C@@H]2C=CC(C(C)=O)=CN2[C@@H](C(N)=O)[C@@H]1c1ccc(F)cc1 | 72 | – | – | 44 | – | · | GLD-1 TGE cf=97
NC(=O)c1ccc(OCCC(O)N2CC=C(c3ccc(F)cc3)CC2)cc1 (centres undefined) | – | 95 | – | – | – | · | RTF inh confirm=–
Cc1ccccc1CN1Cc2cnnn2-c2ccccc2C1C#N (centres undefined) | · | – | – | · | – | ·
O=c1[nH]c(=O)n(Cc2ccco2)c(O)c1C=NCc1ccc2c(c1)OCO2 | – | – | – | – | 20 | –
Cc1nc2cc(F)ccc2n1C1CCN(Cc2nnnn2CCc2ccccc2)CC1 | – | 18 | – | – | – | · | RTF inh confirm=–
COc1cccc(C(=O)C2CCCN(Cc3cccc(C)n3)C2)c1 (centres undefined) | – | – | – | – | – | ·
CC1=C[C@@H]2c3cccc4[nH]cc(c34)C[C@H]2N(C)C1 | 169 | – | 36 | 118 | 116 | 67
COc1ccc2cc(C(=O)C3CCCN(C4CCOCC4)C3)ccc2c1 (centres undefined) | – | – | – | – | 103 | –
Cc1nn(Cc2ccccc2)c(Cl)c1C(=O)O | – | – | – | – | – | ·
COC(=O)C1=C(c2ccccc2)C[C@@H]2CC[C@H]1N2C(=O)NCCNC(C)=O | – | – | – | – | – | ·
COC1C(C)OC(OC2CC(C)(O)Cc3cc4c(c(O)c32)C(=O)c2c(O)cc3c(c2C4=O)OC2OC3(C)C(O)C(N(C)C)C2O)C(OC)C1(C)OC (centres undefined) | · | – | 678 | · | + | 104
CCCCCCCCC(=O)NCc1ccc(O)c(OC)c1 | – | 19 | – | – | – | · | RTF inh confirm=–
Cc1ccc(N=Cc2c(O)n(C)c(=O)n(C)c2=O)cc1 | – | – | – | – | 46 | –
CC[C@H](C)/C=C(C)/C=C/C1=CC2=C(Cl)C(=O)[C@](C)(OC(C)=O)C(=O)C2=CO1 | · | 39 | – | – | – | · | RTF inh confirm=21
COc1ccc2c3c([nH]c2c1)C(C)=NCC3 | – | – | – | – | – | ·
Fc1ccc(CCNCc2ccc(Br)cc2)cc1 | – | – | – | – | – | ·
SMILES | BCLXL inh | RTF Ca sens inh | cardiac RTF act | GLD-1 TGE inh | eLon inh | eLon confirm | others
Cc1nc2cc([N+](=O)[O-])ccc2c(=O)n1-c1ccccc1[N+](=O)[O-] | – | – | – | – | 15 | –
CC1CCCN(c2ccc(C(=O)N3CCC4(CC3)OCCO4)cc2[N+](=O)[O-])C1 (centres undefined) | – | – | – | – | – | ·
O=C1NC(=O)N(c2ccc(F)cc2)C(=O)/C1=C/c1ccc(N2CCOCC2)cc1 | – | – | – | – | – | ·
CN1CCN(Cc2cc(C(C)(C)C)c(O)c(C(C)(C)C)c2)CC1 | – | – | – | – | 25 | –
CCCCCn1c(=O)c(C(=O)NCCc2ccccc2)c(O)c2ccccc21 | – | – | – | – | – | ·
COC(=O)Cn1cc(C(=O)c2ccccc2F)c2ccccc21 | · | – | – | · | – | ·
O=c1[nH]c(O)c(/C=C2\C=Nc3ccc(OCc4ccccc4)cc32)c(=O)[nH]1 | 167 | – | 48 | 46 | 27 | 30
CCOC(=O)C1CCCN(c2ccc([N+](=O)[O-])c3nonc23)C1 (centres undefined) | · | – | 393 | · | 193 | 186
Nc1cc2nc3ccccc3nc2cc1N | 96 | – | – | 36 | – | · | GLD-1 TGE cf=61
CC/C(=N\NC(=O)Nc1ccccc1)c1c(O)n(Cc2ccccc2)c(=O)[nH]c1=O | – | · | · | – | – | ·
CCCNS(=O)(=O)c1ccc(OCC(=O)N2CCN(Cc3ccc4c(c3)OCO4)CC2)cc1 | – | 18 | – | – | – | · | RTF inh confirm=–
NCCc1cc(O)c(O)cc1O | · | 26! | – | · | – | · | RTF inh confirm=–
C=CCN1C(=O)CSc2ccc(C(=O)N3CCC4(CC3)OCCO4)cc21 | – | – | – | – | – | ·
CN1CCN(Cc2ccc(N)cc2)CC1 | – | – | – | – | – | ·
CCN(CC)CCCNC(=O)c1c(O)c2ccccc2n(Cc2ccccc2)c1=O | – | – | – | – | – | ·
CN1C[C@H](CO)C=C2c3cccc4[nH]cc(c34)C[C@H]21 | 70 | – | – | 64 | 84 | – | GLD-1 TGE cf=–
CC(=O)c1cn(Cc2ccccc2C#N)c2ccccc12 | – | – | – | – | – | ·
COc1ccc2[nH]c(C)c(CCNCc3cccnc3)c2c1 | 42 | – | – | – | 69 | 33
COc1cc(C(O)CNC(C)C)cc(F)c1OC (centres undefined) | – | – | – | – | 23 | –
C[C@]12CCC(=O)CC1CCC1C2CC[C@]2(C)C(OC(=O)CCC(=O)O)CCC12 (some centres undefined) | – | – | – | – | – | ·
O=c1[nH]c(O)c(C=NCCc2ccccc2)c(=O)[nH]1 | – | – | – | – | – | ·
COCCCNC(=O)c1c(NC(=O)c2ccccc2)n(Cc2ccccc2)c2nc3ccccc3nc12 | – | – | – | – | – | ·
C[C@]12CC[C@H](O)CC1=CCC1C2CC[C@@]2(C)C1C[C@@H](O)[C@@H]2O (some centres undefined) | · | – | – | – | – | ·
Nc1c2c(nc3ccccc13)CCN(Cc1ccccc1)C2 | 167 | – | – | 97 | 198 | –
CCCCn1c(=O)c(C(=O)NCc2ccccc2OC)c(O)c2ccccc21 | – | – | – | – | 66 | –
Cc1nn(Cc2ccccc2Cl)c(Cl)c1C(=O)O | – | – | – | – | 15 | –
